Measured values as given in PubChem BioAssay (NCI).
The panel holds about 83,000 compounds, 20% with a hit somewhere; the sample as a whole holds those more often.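 Single-concentration screen, 48 h exposure, 96-well plates. Endpoint: percent growth. Below 10 = active.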 A number with no mark means an inactive call. Calls of active or inactive are those of the source.

What was measured:
Assay in all cases: NCI-60 one-dose screen, 48 h (100 = growth as untreated, 0 = no growth, -100 = all killed)
Details in all cases: 10 µM unless noted
DU-145 prostate = test system: DU-145 prostate
K-562 leukemia = test system: K-562 leukemia
MALME-3M melanoma = test system: MALME-3M melanoma
MDA-MB-231 breast = test system: MDA-MB-231 breast
RXF 393 renal = test system: RXF 393 renal
SF-268 CNS = test system: SF-268 CNS
SF-295 CNS = test system: SF-295 CNS
SF-539 CNS = test system: SF-539 CNS
UACC-257 melanoma = test system: UACC-257 melanoma
HCT-15 colon = test system: HCT-15 colon
HT29 colon = test system: HT29 colon
SNB-75 CNS = test system: SNB-75 CNS
SNB-19 CNS = test system: SNB-19 CNS
U251 CNS = test system: U251 CNS
PC-3 prostate = test system: PC-3 prostate
SK-MEL-5 melanoma = test system: SK-MEL-5 melanoma
UACC-62 melanoma = test system: UACC-62 melanoma
LOX IMVI melanoma = test system: LOX IMVI melanoma
SK-MEL-28 melanoma = test system: SK-MEL-28 melanoma

SMILES	growth (DU-145 prostate)	growth (K-562 leukemia)	growth (MALME-3M melanoma)	growth (MDA-MB-231 breast)	growth (RXF 393 renal)	growth (SF-268 CNS)	growth (SF-295 CNS)	growth (SF-539 CNS)	growth (UACC-257 melanoma)	growth (HCT-15 colon)	growth (HT29 colon)	growth (SNB-75 CNS)	growth (SNB-19 CNS)	growth (U251 CNS)	growth (PC-3 prostate)	growth (SK-MEL-5 melanoma)	growth (UACC-62 melanoma)	growth (LOX IMVI melanoma)	growth (SK-MEL-28 melanoma)
O=C(O)c1ccc(-n2cc(/C=N/Nc3ccccc3)c(-c3ccc(F)cc3F)n2)cc1	49.2%	18.6%	70.4%	41%	92.9%	45.8%	77.2%	75.3%	114%	51.4%	90.5%	78.2%	84.3%	85.9%	51.9%	58%	-14.3% (active)	18.5%	74.1%
Clc1ccc(/C=N\N=C\c2ccc(Cl)c(Cl)c2)cc1Cl	3.88% (active)	88.8%	125%	80.6%	79.3%	91.9%	81.1%	102%	106%	7.55% (active)	32.3%	123%	95.1%	76.3%	71%	93.8%	84.1%	72.4%	101%
COC(=O)Nc1nc2ccc(S(=O)c3ccccc3)cc2[nH]1 (stereo not given)	96.3%	29.9%	83.7%	68.4%	107%	84.8%	58.4%	73.6%	73.9%	45.6%	16.9%	73.2%	74.9%	60.2%	67.4%	42.5%	52.4%	64.8%	72.8%
COc1ccc(CNc2c3ccccc3nc3ccccc23)cc1	48%	6.97% (active)	40%	47.4%	27.6%	63.4%	39.1%	27.5%	52.3%	22%	–	61.8%	34%	36.5%	34%	62.2%	55.8%	20.9%	79.6%
Cc1ccc(-c2nc([P+](c3ccccc3)(c3ccccc3)c3ccccc3)c(S(=O)(=O)c3ccc(C)cc3)o2)cc1	25.5%	4.12% (active)	-0.571% (active)	3.47% (active)	-28.6% (active)	45.5%	81%	-65.6% (active)	3.98% (active)	4.17% (active)	0% (active)	-11.3% (active)	53.5%	3.23% (active)	11.2%	48.7%	26.1%	-31.7% (active)	24.6%
O=C(Nc1ccc(OS(=O)(=O)c2ccc(F)cc2)cc1)C1CCCCCC1	90.6%	55.4%	99.6%	82.7%	105%	88.2%	98%	89.7%	93.9%	54.7%	31.6%	102%	89.4%	72.9%	88.3%	71.9%	–	86.7%	109%
COc1ccc(Cc2cnc(NC(=O)c3cc(C)oc3C)s2)cc1	40.7%	11.4%	52.5%	63.6%	16.4%	53.3%	39.4%	32.5%	57.3%	26.9%	13.6%	-8.41% (active)	38.7%	–	39.3%	25.8%	27.1%	39.9%	54.3%
